# Hits are enriched below; roughly 3.6% of the tested compounds scored in any of these assays.
# Giardia FBPA inh-1: blocks Giardia fructose-bisphosphate aldolase activity. A8B2U2. hit rate 0.71% among 290,000. AID 2451. Potency, µM (highest dose often 59.6 µM), hits mostly inhibitors. purified Giardia FBPA; also: nearly all actives have a fitted effect of over 55% in size
#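 Giardia FBPA (40 nM reagent) was preincubated 10 min at RT with compound (up to 57.5 uM final), then substrate plus GAPDH/TPI/NAD/arsenate coupling system with diaphorase/resazurin was added; resorufin fluorescence (525/598 nm) was read after 20 min.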
# AmpC no deterg: inhibitors of E. coli AmpC beta-lactamase without detergent; Potency, µM (titrated, usually from 57.1 µM), most hits filed as inhibitors; P00811; hit rate 0.52% among 330,000; AID 485341; AmpC nitrocefin hydrolysis, absorbance 480 nm, 0.0001% Triton; also: nearly all actives have a fitted effect of over 20% in size
#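 AmpC (5.3 nM in the dispensed reagent) in 20 mM phosphate pH 7.0 with 0.01% (detergent screen) or 0.0001% Triton X-100 was preincubated with compounds for 15 min at room temperature. Nitrocefin was then added from an 800 uM solution, and hydrolysis was followed at 480 nm.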
# Sm TGR inh: S. mansoni TGR enzyme inhibition. Q962Y6. purified TGR, DTNB reduction, TNB absorbance 405 nm. Potency, µM (doses to about 114 µM), usual class: inhibitors. hit rate 3% among 360,000; also: nearly all actives have a fitted effect of over 60% in size
#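 Kinetic colorimetric format: TGR-catalysed, NADPH-driven DTNB reduction monitored via TNB absorbance. Enzyme dispensed at 20 nM; compound exposure 15 min at room temperature before reaction start.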
# AmpC detergent: inhibitors of E. coli AmpC beta-lactamase with detergent. P00811. AmpC hydrolysis of nitrocefin, absorbance 480 nm, 0.01% Triton. Potency, µM (series often up to 114 µM), usual class: inhibitors. hit rate 0.041% among 370,000; also: nearly all actives have a fitted effect of over 25% in size
#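 AmpC (5.3 nM in the dispensed reagent) in 20 mM phosphate pH 7.0 with 0.01% (detergent screen) or 0.0001% Triton X-100 was preincubated with compounds for 15 min at room temperature. Nitrocefin was then added from an 800 uM solution, and hydrolysis was followed at 480 nm.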
# Giardia growth: Giardia lamblia growth inhibition. shares compounds with Giardia FBPA inh-1. Giardia lamblia trophozoite growth inhibition. Potency, µM (doses to about 57.5 µM), hits mostly inhibitors. hit rate 5% among 1,500;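 also: trophozoites exposed to compound for 48 h at 37 °C; nearly all actives have a fitted effect of over 70% in size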
# Mammalian tox: counter-screen for Giardia aldolase inhibitors: mammalian cell toxicity; Potency, µM (top dose mostly 57.5 µM), usual class: inhibitors; hit rate 4% among 1,500; AID 2786; mammalian cell viability counter-screen, qHTS; shares compounds with Giardia FBPA inh-1;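 also: Chinese hamster ovary cells used as mammalian cytotoxicity surrogate; viability measured as cellular ATP by luminescence; compound exposure lasted 48 h before reading; nearly all actives have a fitted effect of over 60% in size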
# Giardia FBPA inh-2: confirmation of Giardia fructose-bisphosphate aldolase inhibitors; shares compounds with Giardia FBPA inh-1; purified Giardia aldolase enzyme activity, qHTS; Potency, µM (doses to about 57.5 µM), usual class: inhibitors; hit rate 5% among 1,500; AID 2787; also: nearly all actives have a fitted effect of over 45% in size
# Rabbit aldolase: rabbit FBP aldolase inhibition by Giardia aldolase hits; shares compounds with Giardia FBPA inh-1; Rabbit muscle FBPA enzyme inhibition, selectivity counter-screen; Potency, µM (series often up to 57.5 µM), usual class: inhibitors; hit rate 4% among 1,500; AID 2794; also: nearly all actives have a fitted effect of over 60% in size
# Target sequence (P00883 whole entry, looked up): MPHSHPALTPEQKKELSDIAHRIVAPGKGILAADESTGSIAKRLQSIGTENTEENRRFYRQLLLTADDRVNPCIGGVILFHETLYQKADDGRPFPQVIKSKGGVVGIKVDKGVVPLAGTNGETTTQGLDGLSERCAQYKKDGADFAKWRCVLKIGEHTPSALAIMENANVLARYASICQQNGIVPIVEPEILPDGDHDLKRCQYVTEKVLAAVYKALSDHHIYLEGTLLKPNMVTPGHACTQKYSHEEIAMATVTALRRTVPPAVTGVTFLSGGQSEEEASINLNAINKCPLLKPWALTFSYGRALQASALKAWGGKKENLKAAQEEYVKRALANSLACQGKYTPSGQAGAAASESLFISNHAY
# GAPDH counter: counter-screen for Giardia aldolase inhibitors: GAPDH coupling enzyme | shares compounds with Giardia FBPA inh-1 | hit rate 6% among 1,500 | Potency, µM (titrated, usually from 57.5 µM), most hits filed as inhibitors | AID 2795 | GAPDH coupling enzyme counterscreen, biochemical, qHTS; also: nearly all actives have a fitted effect of over 55% in size
# A number is an active result; 0 = inactive; ? = inconclusive; - = not tested or not shown; [ ] = dose if it differs, or a comment. Calls follow the shape of the dose curve; as a rule, active = well fitted curve in the direction sought with a large enough effect; inconclusive = small, poorly fitted or top-dose-only effect, or another doubt; inactive = no such curve, though single readings can be large; an effect the other way counts as inactive or inconclusive.
SMILES,Giardia FBPA inh-1,AmpC no deterg,Sm TGR inh,AmpC detergent,Giardia growth,Mammalian tox,Giardia FBPA inh-2,Rabbit aldolase,GAPDH counter
COc1ccc(CC(=O)NCC(c2cccs2)S(=O)(=O)c2ccc(F)c(C)c2)cc1 (stereo unspecified),-,-,0,0,-,-,-,-,-
Cn1cnc(S(=O)(=O)N2CCCC(C(=O)NCc3ccc(Cl)cc3)C2)c1 (stereo unspecified),-,-,0,0,-,-,-,-,-
CCCCc1nc(NCCO)c(C#N)c2c1CCCC2,0,0,0,0,-,-,-,-,-
COc1cc(C2NC(C(=O)O)Cc3c2[nH]c2ccccc32)cc(OC)c1OC (stereo unspecified),?,0,0,0,-,-,-,-,-
O=C(CNC(=O)c1cccs1)N/N=C/c1ccco1,0,0,0,0,-,-,-,-,-
O/N=C1/CCc2nonc2/C1=N/O,16µM,0,0,0,8.9µM,0,0,0,0
CCCCSCCCNC(=O)c1ccc(CS(=O)(=O)c2ccc(OC)cc2)o1,0,0,0,0,-,-,-,-,-
Cc1ccc(-c2nnc(SCC(=O)NNC(=O)COc3cccc4ccccc34)n2C)cc1,0,0,0,0,-,-,-,-,-
CCN(Cc1cnn(C)c1)C(=O)c1ccc2nc(Cc3cccc(Cl)c3)oc2c1,0,0,0,0,-,-,-,-,-
C=C1CN(CC(=O)OC)S(=O)(=O)c2ccccc21,0,0,0,0,-,-,-,-,-
O=C(C1=C(O)C(=O)N(CCN2CCOCC2)C1c1cccc(Br)c1)c1cc2ccccc2o1 (stereo unspecified),-,0,0,0,-,-,-,-,-
CCOc1ccccc1NC(=O)C(CC)Sc1nc2ccncc2[nH]1 (stereo unspecified),14µM,0,0,0,0[10.4 µM],0,0,0,0
O=c1c2sccc2[nH]c(=S)n1-c1ccccc1,17.7µM,0,0,0,?,0,0,0,0
O=C(O)/C=C/C(=O)Nc1ccc(Oc2ccccc2)cc1,0,0,0,0,-,-,-,-,-
Cc1nc(-c2ccc(NC(=O)c3ccc(Br)o3)cc2)cs1,0,0,0,0,-,-,-,-,-
Cc1ccc(C)c(CSc2nnc3[nH]c(=O)cc(-c4ccccc4)n23)c1,-,-,0,0,-,-,-,-,-
CCOC(=O)c1c(C)sc(-c2c(-c3ccc4c(c3)OCCO4)[nH]c3c2c(=O)[nH]c(=O)n3C)c1O,-,-,0,0,-,-,-,-,-
N#CCC(=O)Nn1c(=S)[nH]c2ccccc2c1=O,3.5µM,0,?,0,0,0,0,0,0
CCN1CCN(C(=S)c2ccc(O)cc2)CC1,8.9µM,0,0,0,0,0,0,0,0
COCCN(C(=O)c1cc(OC)c(OC)c(OC)c1)c1c(N)n(Cc2ccccc2)c(=O)[nH]c1=O,0,0,0,0,-,-,-,-,-
Cc1ccc(NC(=S)c2ccncc2)cc1,28µM,0,0,0,0,0,0,0,0
O=C(NC1CC(=O)N(c2ccc(F)cc2)C1)c1ccc2c(c1)OCO2 (stereo unspecified),-,-,0,0,-,-,-,-,-
CCc1nnc(N/N=C/c2ccc(O)c(OC)c2)n1N,20µM,0,0,0,0[10.4 µM],0,?,?,0
CCOc1cc(/C=N/Nc2nnc(C)n2N)ccc1OC(C)=O,15.8µM,0,0,0,0,0,5.8µM,5.8µM,6.51µM
O=C(O)c1ccc2cccnc2c1O,20µM,0,?,0,0,0,?,0,0
SMILES,Giardia FBPA inh-1,AmpC no deterg,Sm TGR inh,AmpC detergent,Giardia growth,Mammalian tox,Giardia FBPA inh-2,Rabbit aldolase,GAPDH counter
CCOC(=O)c1c(-c2ccc(Cl)cc2)csc1NC(=O)CNCc1ccco1,16µM,0,0,0,0,0,0,0,0
CC1CN(S(=O)(=O)c2ccc(C(=O)Nc3nnc(-c4ccco4)o3)cc2)CC(C)O1 (stereo unspecified),18µM,0,0,0,0,0,0,0,0
CCOc1ccc2[nH]c(S(=O)(=O)CC)nc2c1Cl,3.5µM,-,0,0,0,0,0,0,0
COc1ccc(N2CCCC2)c(NC(=O)COc2ccccc2)c1,0,0,0,0,-,-,-,-,-
CC1Oc2ccccc2N(CC(=O)NCCCN2CCOCC2)C1=O (stereo unspecified),-,0,0,0,-,-,-,-,-
O=C(C1=C(O)C(=O)N(c2nccs2)C1c1ccccc1)c1cc2ccccc2o1 (stereo unspecified),15.8µM,0,10µM,0,0,0,0,0,0
Cc1nc(C(=O)NNC(=O)c2ccc(Cl)cc2)cs1,18µM,0,0,0,?,0,0,0,0

# High-throughput results from PubChem.
